Data on eleven compounds can be found in PubChem BioAssay (Tox21).

The nature of assay [1]: qHTS assay to identify small molecule antagonists of the androgen receptor (AR) signaling pathway using the MDA cell line in the presence of 0.5 nM R1881 - cell viability counter screen (AID 1259242). Note: nearly all actives have a fitted effect of over 45% in size. Note: potency is the fitted concentration of half-maximal effect. A digest of the protocol: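 Live-cell protease fluorescence, CellTiter-Fluor, 30 min at 37C. Cells: MDA-kb2, 3,000/well, preincubated 5 hr. Compounds plus 0.5 nM R1881 final, 16 hr, 37C, 0% CO2.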

The target in assay [2] is Estrogen receptor (Homo sapiens) (UniProt P03372). As to the kind of experiment: qHTS assay to identify small molecule antagonists of the estrogen receptor alpha (ER-alpha) signaling pathway using the BG1 cell line in the presence of 0.1 nM 17-beta-estradiol (AID 1259244). Note: nearly all actives have a fitted effect of over 50% in size. Note: potency is the fitted concentration of half-maximal effect. In short, it runs like this: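 Luminescence after ONE-Glo (30 min, room temperature) measured ERE-luciferase activity in VM7Luc4E2 cells treated 22 h with compound and 0.1 nM final 17beta-estradiol as stimulator.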

Assay [3] is described as follows: qHTS assay to identify small molecule phospholipidosis (PLD) inducers (AID 1259344; active = well fitted curve in the direction sought with a large enough effect; an effect the other way counts as inactive or inconclusive). A digest of the protocol: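 After 4 h attachment on collagen I, HepG2 cells were dosed with compound alongside LipidTOX Red, kept 24 h at 37 C, fixed, and imaged for lamellar phospholipid pits.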
Assay [4] can be described thus: qHTS assay to identify small molecule HDAC inhibitors (AID 1259364).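 Note: wild-type HCT-116 cells with endogenous class I/II HDAC activity; top concentration of the series differs between compounds; nearly all actives have a fitted effect of over 45% in size.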 In short, it runs like this: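 HCT-116 (wild type), 1,500 cells/well, overnight; compound 2 hr 37C 5% CO2; HDAC-Glo I/II reagent 30 min RT; luminescence readout.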
Assay [5] can be described thus: qHTS assay to identify small molecule HDAC inhibitors - cell viability counter screen (AID 1259365). Note: series mostly up to about 92 µM; nearly all actives have a fitted effect of over 50% in size. A digest of the protocol: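 Luminescence from CellTiter-Glo, developed 30min at room temperature, reports viability of wild-type HCT-116 cells treated 2hr with compounds at 37 C and 5% CO2 after overnight plating.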
The nature of assay [6]: qHTS assay to identify small molecule antagonists of the sonic hedgehog signaling (Shh) pathway (AID 1259369; calls by dose curve; note: nearly all actives have a fitted effect of over 45% in size; note: potency is the fitted concentration of half-maximal effect). A digest of the protocol: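 Luminescence readout: firefly Luc under Gli1 response element in 3T3Gli1-Luc cells (NIH/3T3 clone). Antagonist mode, stimulation by conditioned medium; compound exposure 24hr at 37 C, 5% CO2.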
For assay [7], the target named is Estrogen receptor beta (Homo sapiens) (UniProt Q92731). As to the kind of experiment: qHTS assay to identify small molecule antagonists of the estrogen receptor beta (ER-beta) signaling pathway (AID 1259378; active = well fitted inhibition curve with a large enough effect in the signal ratio in the repeat runs, not every such curve was filed as active; the % refers to the signal ratio; note: potency is the fitted concentration of half-maximal effect). In short, it runs like this: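 ER-beta-UAS-bla HEK293T (GripTite) cells in 2% charcoal-stripped FBS medium were preincubated 6 hr at 37C, dosed with compound, then stimulated with 1 nM E2 (final) for 16 hr; beta-lactamase reporter read by B/G FRET fluorescence after 2 hr substrate loading.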

The nature of assay [8]: qHTS assay to identify small molecule agonists of the estrogen receptor beta (ER-beta) signaling pathway - cell viability counter screen (AID 1259380). Note: nearly all actives have a fitted effect of over 30% in size. Note: potency is the fitted concentration of half-maximal effect. A digest of the protocol: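 Luminescence read-out (CellTiter-Glo, 30 min, room temp) taken in the same wells as the beta-lactamase reporter assay; ER-beta-UAS-bla HEK293T cells exposed to DMSO-dissolved compounds for 16 hr at 37C in 2% charcoal-stripped FBS medium.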

Assay [9] has as its target Estrogen receptor (Homo sapiens) (UniProt P03372). As to the kind of experiment: qHTS assay to identify small molecule agonists of the estrogen receptor alpha (ER-alpha) signaling pathway in the presence of an antagonist (AID 1259383; calls by dose curve; note: top concentration of the series differs between compounds; nearly all actives have a fitted effect of over 15% in size). In short, it runs like this: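 Luciferase luminescence (ONE-Glo, 30min at room temperature) measured in VM7Luc4E2 cells after 22hr compound exposure at 15 concentrations, with 10.0nM ICI-182,780 final present; cells express endogenous ER-alpha and carry four EREs upstream of luciferase.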

Assay [10] in a line: qHTS assay to identify small molecule agonists or antagonists of the thyroid stimulating hormone receptor (TSHR) signaling pathway - wild type cell line counter screen (AID 1259384; calls by dose curve). A digest of the protocol:
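Wild-type HEK293 cells were plated 18 h at 37 C/5% CO2, pin-dosed with compound plus Ro20-1724 medium, held 30 min at room temperature, then given cAMP-d2 and anti-cAMP-cryptate; fluorescence was read after 1 h. Fifteen concentrations, triplicate.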

Assay [11] has as its target Thyrotropin receptor (Homo sapiens) (UniProt P16473). As to the kind of experiment: qHTS assay to identify small molecule antagonists of the thyroid stimulating hormone receptor (TSHR) signaling pathway (AID 1259385; calls by dose curve; note: nearly all actives have a fitted effect of over 20% in size; note: potency is the fitted concentration of half-maximal effect). A digest of the protocol:
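TSHR-HEK293 cells were plated and held 18 h at 37C/5% CO2, then given compound plus Ro20-1724 and stimulated with TSH at 1.5 ng/mL final. After 30 min at room temperature, cAMP was detected with cAMP-d2/anti-cAMP-cryptate (1 h) by fluorescence.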

Assay [12] is described as follows: qHTS assay to identify small molecule agonists of the sonic hedgehog signaling (Shh) pathway - cell viability counter screen (AID 1259366). Note: nearly all actives have a fitted effect of over 50% in size. Note: potency is the fitted concentration of half-maximal effect. In short, it runs like this: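 Cytotoxicity counter screen run in the same wells as the Shh reporter assay. NIH/3T3 cells carrying a Gli1 response element–driven luciferase were treated with DMSO-dissolved compounds for 24hr, and live-cell protease activity was measured with CellTiter-Fluor.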

A short description of assay [13]: qHTS assay to identify small molecule antagonists of the sonic hedgehog signaling (Shh) pathway - cell viability counter screen (AID 1259367). Note: nearly all actives have a fitted effect of over 55% in size. Note: potency is the fitted concentration of half-maximal effect. A digest of the protocol: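 Conditioned medium drove Shh signaling in 3T3 Gli1-Luc cells exposed to compounds at 37C and 5% CO2. Viability was determined from CellTiter-Fluor fluorescence, with reagent incubated 1 hr after 23 hr of treatment.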

The nature of assay [14]: qHTS assay to identify small molecule agonists of the sonic hedgehog signaling (Shh) pathway (AID 1259368; calls by dose curve;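 note: NIH/3T3-derived 3T3Gli1-Luc cells carrying a stable Gli1-driven firefly luciferase reporter; series mostly up to about 92 µM; nearly all actives have a fitted effect of over 15% in size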). A digest of the protocol:
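Read-out: firefly luciferase luminescence from a Gli1 response element reporter stably integrated in NIH/3T3-derived 3T3Gli1-Luc cells, measured 30 min at room temperature after reagent addition. Compound exposure lasted 24 hr at 37 C, 5% CO2.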

A short description of assay [15]: qHTS assay to identify small molecule agonists of the androgen receptor (AR) signaling pathway in the presence of an antagonist - cell viability counter screen (AID 1259379). Note: nearly all actives have a fitted effect of over 25% in size. Note: potency is the fitted concentration of half-maximal effect. In short, it runs like this: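 Viability counter screen: CellTiter-Fluor fluorescence, measured in the same wells as the luciferase read-out. MDA-kb2 cells, 3,000/well, with nilutamide at 3.0uM final and compounds at 15 concentrations, 16 hr at 37C, 0% CO2.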

The nature of assay [16]: qHTS assay to identify small molecule antagonists of the estrogen receptor beta (ER-beta) signaling pathway - cell viability counter screen (AID 1259382). Note: series mostly up to about 92 µM; nearly all actives have a fitted effect of over 55% in size. A digest of the protocol: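 Luminescent ATP read-out (CellTiter-Glo, 30 min, RT) taken in the same wells as the bla reporter assay. HEK293T ER-beta-UAS-bla cells in 2% charcoal-stripped FBS were exposed to compounds with 1nM E2 for 16 hr at 37C.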

The target of assay [17] is Estrogen receptor beta (Homo sapiens) (UniProt Q92731). Put plainly: qHTS assay to identify small molecule agonists of the estrogen receptor beta (ER-beta) signaling pathway (AID 1259377; active = well fitted activation curve with a large enough effect in the signal ratio in the repeat runs, not every such curve was filed as active; the % refers to the signal ratio). A digest of the protocol:
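HEK293T ER-beta-UAS-bla; 2% charcoal-stripped FBS; cells pre-incubated 6 hr, compound 16 hr, 37C/5% CO2; LiveBLAzer B/G FRET substrate 2 h RT; fluorescence intensity read.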

SMILES strings stand for the structures. Where “and” joins values, the source holds several entries; their conditions need not be identical. Equal values may be shown once. Inconclusive results are not listed. Some structures have more than one record in an assay (separate samples or runs), and their calls can disagree. Calls of active or inactive are those of the source. Unless noted, calls come from the whole dose curve; as a rule, active = well fitted curve in the direction sought with a large enough effect in the repeat runs; inconclusive = weak or mixed curves; inactive = no such curve, though single readings can be large; an effect the other way counts as inactive or inconclusive.

Chain of Estrogen receptor beta (Homo sapiens) (Q92731 whole entry, looked up): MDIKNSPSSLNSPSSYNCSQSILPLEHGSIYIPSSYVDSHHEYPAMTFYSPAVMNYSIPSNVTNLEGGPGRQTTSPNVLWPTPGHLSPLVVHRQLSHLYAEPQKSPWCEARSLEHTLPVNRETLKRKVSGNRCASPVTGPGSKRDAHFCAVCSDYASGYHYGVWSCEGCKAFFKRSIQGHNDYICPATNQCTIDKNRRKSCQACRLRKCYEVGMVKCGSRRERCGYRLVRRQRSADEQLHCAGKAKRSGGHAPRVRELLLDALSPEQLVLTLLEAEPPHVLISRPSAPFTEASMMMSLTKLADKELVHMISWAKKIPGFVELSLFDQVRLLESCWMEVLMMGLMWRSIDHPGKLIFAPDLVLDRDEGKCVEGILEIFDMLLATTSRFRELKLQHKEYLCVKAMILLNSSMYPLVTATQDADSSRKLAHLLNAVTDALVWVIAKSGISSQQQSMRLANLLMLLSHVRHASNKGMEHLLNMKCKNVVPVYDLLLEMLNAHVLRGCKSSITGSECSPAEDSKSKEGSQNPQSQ
Chain of Thyrotropin receptor (Homo sapiens) (P16473 whole entry, looked up): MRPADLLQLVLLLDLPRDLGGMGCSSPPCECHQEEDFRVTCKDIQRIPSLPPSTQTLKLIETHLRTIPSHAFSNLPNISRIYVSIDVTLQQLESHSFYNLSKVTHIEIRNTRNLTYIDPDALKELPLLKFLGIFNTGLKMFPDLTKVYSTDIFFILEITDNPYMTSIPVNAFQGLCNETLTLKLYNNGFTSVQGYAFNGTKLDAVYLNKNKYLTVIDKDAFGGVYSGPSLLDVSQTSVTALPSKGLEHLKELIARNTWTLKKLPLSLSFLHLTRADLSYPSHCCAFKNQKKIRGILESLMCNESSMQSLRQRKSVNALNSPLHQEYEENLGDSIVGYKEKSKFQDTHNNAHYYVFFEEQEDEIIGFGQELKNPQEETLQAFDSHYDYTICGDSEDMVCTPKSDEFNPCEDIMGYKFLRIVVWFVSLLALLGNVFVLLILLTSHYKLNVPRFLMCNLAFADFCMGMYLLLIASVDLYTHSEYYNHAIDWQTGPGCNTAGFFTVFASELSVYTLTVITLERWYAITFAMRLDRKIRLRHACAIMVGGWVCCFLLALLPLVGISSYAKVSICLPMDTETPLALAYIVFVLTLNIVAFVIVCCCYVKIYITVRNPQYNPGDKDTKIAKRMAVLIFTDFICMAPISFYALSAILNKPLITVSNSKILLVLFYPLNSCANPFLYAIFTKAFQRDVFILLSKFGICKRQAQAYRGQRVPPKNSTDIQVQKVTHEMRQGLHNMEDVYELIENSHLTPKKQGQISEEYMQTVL
Chain of Estrogen receptor (Homo sapiens) (P03372 whole entry, looked up): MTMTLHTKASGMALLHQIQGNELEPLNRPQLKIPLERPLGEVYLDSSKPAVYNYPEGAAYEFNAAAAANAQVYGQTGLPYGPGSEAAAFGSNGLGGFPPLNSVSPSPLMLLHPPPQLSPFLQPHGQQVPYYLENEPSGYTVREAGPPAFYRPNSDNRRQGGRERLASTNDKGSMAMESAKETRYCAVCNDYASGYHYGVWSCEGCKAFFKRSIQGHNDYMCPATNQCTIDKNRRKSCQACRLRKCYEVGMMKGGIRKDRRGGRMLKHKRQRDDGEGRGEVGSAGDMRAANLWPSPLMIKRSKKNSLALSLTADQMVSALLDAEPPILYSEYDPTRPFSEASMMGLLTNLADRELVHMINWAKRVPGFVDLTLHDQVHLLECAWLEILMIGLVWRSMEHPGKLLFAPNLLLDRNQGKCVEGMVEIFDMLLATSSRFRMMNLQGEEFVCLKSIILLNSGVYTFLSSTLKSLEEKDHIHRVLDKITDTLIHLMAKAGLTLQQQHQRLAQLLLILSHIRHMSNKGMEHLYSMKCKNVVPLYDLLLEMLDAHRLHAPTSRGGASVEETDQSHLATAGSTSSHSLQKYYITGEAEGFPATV

Turning to `CN1C[C@H](C(=O)N[C@]2(C)O[C@@]3(O)[C@@H]4CCCN4C(=O)[C@H](Cc4ccccc4)N3C2=O)C=C2c3cccc4[nH]cc(c34)C[C@H]21`, the Potency result in assay [1], in [4], in assay [5], in [9] and in assay [11] was “inactive” throughout. The Potency in [2] is 27.4 µM (active) and inactive; in assay [6], 3.87 µM (active); in [7], 27.4 µM (active); in assay [8], 21.8 µM (active) and 7.16 µM (active). Also, the call in assay [3] and in [10] was inactive.

On to `NNCCO`, for which the Potency result in [2], in assay [4], in [12], in assay [13], in assay [14] and in assay [6] was “inactive” each time. The Potency result in assay [7], in assay [15], in assay [8], in assay [16], in assay [9] and in assay [11] was “inactive” each time. For the same compound, the outcome in assay [10] was inactive.

With `CCCCNC(=O)OCC#CI`, the Potency is 60.8 µM (active) in [1]; 12.1 µM (active) and 48.6 µM (active) in assay [2]; 60.8 µM (active) and 30.6 µM (active) in assay [12]; 54.2 µM (active) and 61.1 µM (active) in assay [13]; 2.16 µM (active) and 7.7 µM (active) in [6]; 60.8 µM (active) and 68.6 µM (active) in assay [15]. Moreover, in assay [8], the Potency is 60.8 µM (active) and inactive. Moreover, the Potency entry in assay [4], in [5], in [14], in assay [17], in [7] and in [16] was “inactive” throughout. The Potency entry in assay [9] and in assay [11] was “inactive” each time.

As for `O=C1CC[C@@]2(O)[C@H]3Cc4ccc(O)c5c4[C@@]2(CCN3CC2CC2)[C@H]1O5`, the Potency entry in assay [1], in assay [4], in assay [12], in [13], in [14] and in assay [6] was “inactive” each time. Moreover, the Potency entry in [17], in assay [15], in [8], in [16] and in [11] was “inactive” in each case. Besides, the outcome in [3] and in assay [10] was inactive.

`C1CS1`: the Potency entry in assay [2], in [4], in [5], in assay [12], in [13] and in [6] was “inactive” throughout. Further, the Potency entry in assay [15], in assay [8], in assay [16], in assay [9] and in assay [11] was “inactive” throughout. For the same compound, the outcome in assay [10] was inactive.

As to `CCC1CCC(=O)O1` (stereo not given), the Potency entry in [1], in assay [4], in [5], in assay [12], in assay [13] and in assay [14] was “inactive” in each case. For the same compound, the Potency entry in assay [6], in assay [7], in assay [15], in [8], in assay [16] and in [11] was “inactive” each time. For the same compound, the compound was called inactive in assay [10].

On to `Cc1nc2ccccc2c(=O)n1-c1ccccc1Cl`, for which the Potency result in assay [1], in [2], in [4], in assay [17], in assay [7] and in [15] was “inactive” in each case. Moreover, the Potency result in [8], in [16] and in assay [9] was “inactive” each time. Besides, the result in assay [3] was inactive. For the same compound, the Potency in assay [12] was 10.6 µM (active); in assay [13], 2.38 µM (active).

Regarding `CCc1cnc(C2=NC(C)(C(C)C)C(=O)N2)c(C(=O)O)c1` (stereo not given), the Potency entry in assay [1], in [4], in assay [5], in assay [12], in [13] and in assay [14] was “inactive” each time. The Potency result in assay [6], in assay [15], in [8], in assay [16] and in [11] was “inactive” throughout. In addition, the outcome in [10] was inactive.

For the compound `CCCCCCCCn1sccc1=O`, the Potency in assay [2] is 30.7 µM (active); in [12], 4.34 µM (active) and 3.21 µM (active); in [13] it was 4.34 µM (active); in [6], 1.37 µM (active) and 1.02 µM (active); in [7] it was 27.4 µM (active) and 32.1 µM (active); in assay [15], 61.3 µM (active) and 57.1 µM (active). In addition, the Potency in assay [8] was 30.7 µM (active) and 28.6 µM (active); in [11], 61.3 µM (active) and 71.9 µM (active). Further, the Potency entry in assay [4], in assay [5], in assay [14], in [17] and in [9] was “inactive” each time. Also, the result in assay [10] was inactive.

Regarding `O=C(Cc1ccccc1)OCCc1ccccc1`, the Potency result in assay [2], in assay [4], in [12], in assay [13], in [14] and in assay [6] was “inactive” throughout. The Potency entry in [7], in assay [15], in [8], in [16], in assay [9] and in assay [11] was “inactive” throughout. Besides, the result in [10] was inactive.

On to `CCOP(=O)(SC(C)CC)N1CCSC1=O` (stereo not given), for which the Potency result in [1], in [4], in assay [5], in [12], in assay [13] and in assay [14] was “inactive” throughout. Further, the Potency result in assay [6], in assay [15], in assay [8], in [16] and in assay [11] was “inactive” in each case. Besides, the compound was classed as inactive in [10].
